Test results as given in PubChem BioAssay (EPA / NIEHS).
Values joined by “and” are separate entries in the source; they are usually repeats but may differ in a detail not shown here. Identical values can stand only once. Active and inactive are the calls of the source. The calls were made as follows: active = hit-call score of the fitted dose curve at least 0.9, where 1 is the maximum; inactive = score below 0.9.

read-out: Bcl-2 (BAD) gene, BAD (gene 572); assay: LTEA_HepaRG_BAD: Life Technologies and Expression Analysis (LTEA) Assay for Bcl-2 (BAD) gene using HepaRG (AID 2283469); settings: mRNA level, 48 h; actives raise or lower the signal
Method in brief: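 Activity values reflect up- or down-regulation of BAD mRNA in human HepaRG hepatic cells treated 48 h in serum-free medium, with eight-point half-log dosing capped at 100 uM and 0.5% DMSO vehicle.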

| Structure (SMILES) | outcome |
| --- | --- |
| CCNc1nc(N)nc(Cl)n1 | inactive |
| CC(C)(C)[C@@H](O)[C@@H](Cc1ccc(Cl)cc1)n1cncn1 | inactive |
| C=CCOC(Cn1ccnc1)c1ccc(Cl)cc1Cl (stereo not given) | inactive |
| N[C@@H](Cc1cc(I)c(Oc2ccc(O)c(I)c2)c(I)c1)C(=O)O | inactive |
| CCOC(=O)NCCOc1ccc(Oc2ccccc2)cc1 | inactive |
| COC(=O)c1ccccc1C(=O)O | inactive |
| O=C(c1ccccc1)C1CCCCC1 | inactive |
| CCCCCCC(C)OC(=O)COc1nc(F)c(Cl)c(N)c1Cl (stereo not given) | inactive |
| CCOC(=O)C(C)Oc1ccc(Oc2nc3ccc(Cl)cc3o2)cc1 (stereo not given) | inactive |
| O=C(O)C1(C(=O)Nc2ccc(Cl)cc2Cl)CC1 | inactive |
| CC(C)(c1ccc(O)cc1)c1ccc(O)cc1 | inactive |
| CC(=O)S[C@@H]1CC2=CC(=O)CC[C@]2(C)[C@H]2CC[C@@]3(C)[C@@H](CC[C@@]34CCC(=O)O4)[C@H]12 | inactive |
| OB(O)O | inactive |
| S=C(S)NCCNC(=S)S.[Mn+2].[S-]C([S-])=NCCN=C([S-])[S-].[Zn+2] | inactive |
| Cc1nn(C)c(Oc2ccccc2)c1C=NOCc1ccc(C(=O)OC(C)(C)C)cc1 | inactive |
| Oc1ccc(C(c2ccc(O)cc2)C(Cl)(Cl)Cl)cc1 | inactive |
| O=C(O)c1ccccc1 | inactive |
| COC(=O)c1ccc(I)cc1S(=O)(=O)NC(=O)Nc1nc(C)nc(OC)n1 | inactive |
| CCCOC(=O)c1ccc(C(=O)OCCC)nc1 | inactive |
| CSC(=O)c1cccc2nnsc12 | inactive |
| COCCO | inactive |
| CCCCCOC(=O)COc1cc(N2C(=O)C3=C(CCCC3)C2=O)c(F)cc1Cl | inactive |
| CCCCC(CC)CN1C(=O)C2C3C=CC(C3)C2C1=O (stereo not given) | inactive |
| CCN(CC)C(=O)c1cccc(C)c1 | inactive |
| c1ccc(Nc2ccccc2)cc1 | inactive |
| CC1(C)C(C=C(Cl)Cl)C1C(=O)OCc1cccc(Oc2ccccc2)c1 (stereo not given) | inactive |

read-out: Bcl-2 (BAX) gene, BAX (gene 581); assay: LTEA_HepaRG_BAX: Life Technologies and Expression Analysis (LTEA) Assay for Bcl-2 (BAX) gene using HepaRG (AID 2283470); settings: mRNA level, 48 h; actives raise or lower the signal
Method in brief: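 Cells were thawed, plated for 48 h, moved to serum-free induction medium and dosed for 48 h (highest concentration 100 uM, half-log steps, 0.5% DMSO). Total RNA was then analysed for BAX expression by qRT-PCR.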

| Structure (SMILES) | outcome | AC50 |
| --- | --- | --- |
| CC(C)(C)[C@@H](O)[C@@H](Cc1ccc(Cl)cc1)n1cncn1 | inactive |  |
| C=CCOC(Cn1ccnc1)c1ccc(Cl)cc1Cl (stereo not given) |  | 33.9 µM (active) |
| N[C@@H](Cc1cc(I)c(Oc2ccc(O)c(I)c2)c(I)c1)C(=O)O | inactive |  |
| CCOC(=O)NCCOc1ccc(Oc2ccccc2)cc1 | inactive |  |
| COC(=O)c1ccccc1C(=O)O | inactive |  |
| O=C(c1ccccc1)C1CCCCC1 | inactive |  |
| CCCCCCC(C)OC(=O)COc1nc(F)c(Cl)c(N)c1Cl (stereo not given) | inactive |  |
| O=C(O)C1(C(=O)Nc2ccc(Cl)cc2Cl)CC1 | inactive |  |
| Cc1nn(C)c(Oc2ccccc2)c1C=NOCc1ccc(C(=O)OC(C)(C)C)cc1 |  | 22.2 µM (active) |
| O=C(O)c1ccccc1 | inactive |  |
| CCCOC(=O)c1ccc(C(=O)OCCC)nc1 | inactive |  |
| CSC(=O)c1cccc2nnsc12 | inactive |  |
| CCCCC(CC)CN1C(=O)C2C3C=CC(C3)C2C1=O (stereo not given) | inactive |  |

read-out: adenosine kinase (ADK) gene, ADK (gene 132); assay: LTEA_HepaRG_ADK: Life Technologies and Expression Analysis (LTEA) Assay for adenosine kinase (ADK) gene using HepaRG (AID 2283471); settings: mRNA level, 48 h; actives raise or lower the signal
Method in brief: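 Differentiated HepaRG cells dosed 48 h in serum-free induction medium, 0.5% DMSO vehicle, eight half-log concentrations from 100 uM, in duplicate. ADK mRNA by TaqMan qRT-PCR normalised to ACTB, GAPDH, POLR2A; bidirectional fit versus DMSO.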

| Structure (SMILES) | outcome | AC50 |
| --- | --- | --- |
| CCNc1nc(N)nc(Cl)n1 | inactive |  |
| CC(C)(C)[C@@H](O)[C@@H](Cc1ccc(Cl)cc1)n1cncn1 | inactive |  |
| C=CCOC(Cn1ccnc1)c1ccc(Cl)cc1Cl (stereo not given) | inactive |  |
| N[C@@H](Cc1cc(I)c(Oc2ccc(O)c(I)c2)c(I)c1)C(=O)O | inactive |  |
| CCOC(=O)NCCOc1ccc(Oc2ccccc2)cc1 | inactive |  |
| COC(=O)c1ccccc1C(=O)O | inactive |  |
| O=C(c1ccccc1)C1CCCCC1 | inactive |  |
| CCCCCCC(C)OC(=O)COc1nc(F)c(Cl)c(N)c1Cl (stereo not given) | inactive |  |
| CCOC(=O)C(C)Oc1ccc(Oc2nc3ccc(Cl)cc3o2)cc1 (stereo not given) | inactive |  |
| O=C(O)C1(C(=O)Nc2ccc(Cl)cc2Cl)CC1 |  | 79.4 µM (active) |
| CC(C)(c1ccc(O)cc1)c1ccc(O)cc1 | inactive |  |
| CC(=O)S[C@@H]1CC2=CC(=O)CC[C@]2(C)[C@H]2CC[C@@]3(C)[C@@H](CC[C@@]34CCC(=O)O4)[C@H]12 |  | 50 µM (active) |
| OB(O)O | inactive |  |
| S=C(S)NCCNC(=S)S.[Mn+2].[S-]C([S-])=NCCN=C([S-])[S-].[Zn+2] |  | 255 nM (active) and 1.08 µM (active) and 270 nM (active) |
| Cc1nn(C)c(Oc2ccccc2)c1C=NOCc1ccc(C(=O)OC(C)(C)C)cc1 | inactive |  |
| Oc1ccc(C(c2ccc(O)cc2)C(Cl)(Cl)Cl)cc1 |  | 75.9 µM (active) |
| O=C(O)c1ccccc1 | inactive |  |
| COC(=O)c1ccc(I)cc1S(=O)(=O)NC(=O)Nc1nc(C)nc(OC)n1 | inactive |  |
| CCCOC(=O)c1ccc(C(=O)OCCC)nc1 | inactive |  |
| CSC(=O)c1cccc2nnsc12 | inactive |  |
| COCCO | inactive |  |
| CCCCCOC(=O)COc1cc(N2C(=O)C3=C(CCCC3)C2=O)c(F)cc1Cl | inactive |  |
| CCCCC(CC)CN1C(=O)C2C3C=CC(C3)C2C1=O (stereo not given) | inactive |  |
| CCN(CC)C(=O)c1cccc(C)c1 | inactive |  |
| c1ccc(Nc2ccccc2)cc1 | inactive |  |
| CC1(C)C(C=C(Cl)Cl)C1C(=O)OCc1cccc(Oc2ccccc2)c1 (stereo not given) | inactive |  |
